# Results as given in publication PMC4552634, “A New Set of Chemical Starting Points with Plasmodium falciparum Transmission-Blocking Potential for Antimalarial Drug Discovery” (PLoS ONE, 2015).
# Among all 13,000 compounds or so, about 3,200 (25%) showed an effect of 50% or more. The list shows a part of the results.
# Tested on: P. falciparum stage V gametocytes
# Design: BacTiter-Glo ATP luminescence viability of purified stage V gametocytes in 384-well plates, per cent inhibition versus DMSO
# Conditions: 48 h, 5 µM; inhibitor
row,Structure (SMILES),% Inhibition [%]
1,O=C(NC1CC1)c1ccc(N2CCC(COc3cccc(F)c3)CC2)nc1 [TCMDC-134029],11.49
2,O=C(Nc1cccc(-c2nn3ccccc3c2-c2ccnc(Nc3ccccc3)n2)c1)c1c(F)cccc1F [TCMDC-135526],-37.81
3,CCCN1CCN(CCCNC(=O)c2cc3c(-c4ccc(Cl)cc4)nn(C)c3s2)CC1 [TCMDC-124731],12.34
4,COc1ccccc1C1CC(c2ccccc2)=NN1C(=O)c1ccccc1 (stereo not drawn) [TCMDC-123702],28.29
5,CC[C@H]1CN2CCc3c([nH]c4ccccc34)[C@@H]2C[C@@H]1CC1c2cc(OC)c(OC)cc2CCN1C (some centres unmarked) [TCMDC-142011],-85.21
6,O=C(/C=C/c1ccc(Cl)c(Cl)c1)NCCCCCN1CCC(NC(=O)Nc2ccc([N+](=O)[O-])cc2)CC1 [TCMDC-135719],-1.594
7,O=C(CSc1nccn1C1CCCC1)Nc1cc(C(F)(F)F)ccc1Cl [TCMDC-125066],0.3827
8,Fc1ccc2nc(-c3ccc(-c4ccc(CNCCc5cccnc5)cc4)s3)[nH]c2c1 [TCMDC-132875],-31.32
9,COCc1ccccc1C(=O)NCCOc1cc(C)cc(C)c1 [TCMDC-134843],-15.71
10,CC1CCCN(Cc2cc(Cl)cc(Cl)c2O)C1 (centres unmarked) [TCMDC-125392],14.71
11,COc1cccc2cc(C(=O)N[C@@H](CC(C)C)C(=O)N[C@H](/C=N/NC(=O)N3CCN(C)CC3)CCc3ccccc3)oc12 [TCMDC-136052],37.67
12,CC(CN(C)C)C(=O)Nc1ccc(-c2ccc(-c3nc4ccc(F)cc4[nH]3)cc2)cc1 (centres unmarked) [TCMDC-136778],6.212
13,CN1CCN(CC(=O)Nc2cccc(-c3cccc(-c4nc5ccc(C(F)(F)F)cc5[nH]4)c3)c2)CC1 [TCMDC-136980],78.77
14,CSC1=NC2(CC(c3cccc(C)c3)c3cc(Cl)c(O)cc3O2)CC(C)(C)N1 (centres unmarked) [TCMDC-125563],19.29
15,N#Cc1ccc2c(c1)CCN(CCC1CCC(NC(=O)c3cc4ccccc4[nH]3)CC1)CC2 (centres unmarked) [TCMDC-139633],-57.67
16,O=C(/C=C/c1cccc(C(F)(F)F)c1)NCCCCCN1CCN(C(=O)Nc2ccc(Cl)c(Cl)c2)CC1 [TCMDC-135794],-9.962
17,Cc1nnc2c(NC(=O)NC(C)C)cc3cc(-c4ccc(CN5CCCCC5)cc4)ccc3n12 [TCMDC-136738],50.46
18,CCc1ccc(-n2c(NC(=O)c3ccccc3)nc3ccc(S(=O)(=O)NC(C)C(C)C)cc32)cc1 (stereo not drawn) [TCMDC-136236],39.19
19,Cc1nccn1Cc1cc(C(C)(C)C)c(O)c(C(C)(C)C)c1 [TCMDC-131329],-8.756
20,CCNc1cc(C(=O)N[C@@H](Cc2ccc(F)c(F)c2)[C@H](O)CNCc2cccc(OC)c2)cc(N2CCCCS2(=O)=O)c1 [TCMDC-135059],-18.05
21,COc1ccc(C(=O)CCC(=O)N(Cc2ccc(-c3ccc(CNCCc4ccc(S(C)(=O)=O)cc4)cn3)cc2)C(C)CN(C)C)cc1F (stereo not drawn) [TCMDC-141512],102.4
22,CN(C)CCCn1c(C(=O)OC(c2ccccc2)c2ccccc2)cc2cc(OCc3ccccc3)ccc21 [TCMDC-138114],99.58
23,CN1CCc2cc(I)c(O)cc2C1Cc1ccccc1Cl (stereo not drawn) [TCMDC-137321],-44.87
24,CCC1CCCCN1S(=O)(=O)c1ccc(NC(=O)c2cc(C)on2)cc1 (centres unmarked) [TCMDC-124618],-16.01

row,Structure (SMILES),% Inhibition [%]
1,CCOC(=O)c1c(CCc2ccc(C(F)(F)F)cc2)nc2c(c1-c1ccc(C(=O)N[C@@H](C)c3ccncc3)cc1)C(=O)N1CCC[C@@H]21 [TCMDC-138612],6.02
2,Cc1cc(N(C)C)nc(Nc2ccc(NC(=O)c3ccccc3F)cc2)n1 [TCMDC-124725],4.015
3,COc1ccc(Cl)cc1NC(=O)Nc1ccc2c(c1)CCN(C1CCC1)CC2 [TCMDC-136006],9.191
4,CCN(CCCN1CCCCC1)c1cc(C)nc(Nc2ccc(Cl)c(C(F)(F)F)c2)n1 [TCMDC-132439],56.88
5,COc1cc(C(=O)NCCCN2CCN(c3cccc(Cl)c3)CC2)ccc1-c1cc2cc(Cl)c(Cl)cc2[nH]1 [TCMDC-139622],6.24
6,Cc1cc(CN2CCN(CCOC(c3ccccc3)c3ccccc3)CC2)ccc1O [TCMDC-135695],-7.709
7,C(=NNc1cc(-c2ccccc2)nc2ccccc12)c1cccnc1 [TCMDC-142052],-23.81
8,CS(=O)(=O)Cc1ccc(Nc2nccc(N3CCCc4cc(NC(=O)Nc5cccc(C(F)(F)F)c5)ccc43)n2)cc1 [TCMDC-134309],69.84
9,O=C(C=Cc1ccc(Cl)c(Cl)c1)NCCCCCN1CCCC(CCCNC(=O)c2sc3ccccc3c2Cl)C1 (centres unmarked) [TCMDC-139579],100.9
10,CN1CCCC(OC(=O)c2ccccc2)C1 (centres unmarked) [TCMDC-125511],3.276
11,CC(=O)C1(c2ccccc2)CCN(CCC2(c3ccc(Cl)c(Cl)c3)CN(C(=O)c3cccc(Cl)c3)CCO2)CC1 (centres unmarked) [TCMDC-135347],-30.91
12,O=C(CNC1=NCCN1)Nc1ccc(NC(=O)Nc2ccc(NC(=O)CNC3=NCCN3)cc2)cc1 [TCMDC-137202],4.446
13,COc1cc(OC)cc(C(=O)Nc2ccc(Nc3nc(C)cc(N(C)C)n3)cc2)c1 [TCMDC-124726],23.32
14,COc1ccc2ncc(F)c([C@H](O)CN3CCC(NCc4ccc5c(c4)NC(=O)CO5)CC3)c2c1 [TCMDC-135829],-7.754
15,Cc1cc(C(=O)Nc2ccc(OCc3ccccc3)cc2)on1 [TCMDC-124596],15.42
16,O=C(Nc1cccc(-c2cccc(-c3nc4ccc(F)cc4[nH]3)c2)c1)c1ccoc1 [TCMDC-136841],83.89
17,Cn1c(O)c(N=NC(=S)N2CCOCC2)c2ccccc21 [TCMDC-138076],88.31
18,COc1ccc(-c2cccc(NC(=O)c3cccc(Cl)c3)c2)cc1CN1CCN(C)CC1 [TCMDC-132617],28.66
19,O=C(/C=C/c1ccc(Cl)c(Cl)c1)NCCCCCN1CCC(NC(=S)Nc2ccc(Cl)cc2)CC1 [TCMDC-135898],6.847
20,CCN(CC)c1cc(C)c2cc(NC(=O)c3cc(=O)c4ccccc4o3)ccc2n1 [TCMDC-123592],0.01985
21,CCOC(=O)c1ccc(N2CCN(c3cc(C)ccc3C)CC2)c(NC(=O)Nc2ccc(Cl)c(Cl)c2)c1 [TCMDC-123849],0.9649
22,CCCCCc1cnc2nc(N)nc(N)c2c1 [TCMDC-137922],-4.326
23,CCc1nc(N)nc(N)c1-c1ccc(Cl)cc1 [TCMDC-125860],8.374
24,CC(=O)c1c(Nc2c(C)cc(C)cc2C)oc(C)cc1=O [TCMDC-125654],7.725

row,Structure (SMILES),% Inhibition [%]
1,COc1cccc(CNc2ncc(-c3ccsc3)c(-c3nccs3)n2)c1 [TCMDC-125375],51.63
2,Cc1cccc2[nH]c(-c3cccc(-c4cccc(NC(=O)Nc5ccsc5)c4)c3)nc12 [TCMDC-133213],-5.013
3,Cc1c(C)n(C2CCCC2)c2ncnc(OC3CCN(CC(=O)NCC4CC4)CC3)c12 [TCMDC-134421],19.09
4,CN1CCN(c2ccc(Nc3c(C(N)=O)cnc4cc(-c5ccoc5)ccc34)cc2C(F)(F)F)CC1.Cl [TCMDC-135443],2.768
5,CN(C)C(=S)NN=Cc1cccc(O)c1O [TCMDC-137879],23.09
6,CC(=O)C1(c2ccccc2)CCN(CCC2(c3ccc(Cl)c(Cl)c3)CN(C(=O)Nc3cc(F)cc(F)c3)CCO2)CC1 (centres unmarked) [TCMDC-135332],-16.09
7,CC(CN(C)C)C(=O)Nc1cccc(-c2ccc(-c3nc4cc(F)ccc4[nH]3)s2)c1 (centres unmarked) [TCMDC-137114],-16.25
8,CCOC(=O)C1=C(C)NC2=C(C(=O)CCC2)C1c1cn(Cc2ccc(Cl)cc2Cl)nc1-c1ccccc1 (stereo not drawn) [TCMDC-125393],-36.58
9,O=C(CSc1nc2ccccc2c(=O)n1C1CC1)Nc1cc(C(F)(F)F)ccc1Cl [TCMDC-123578],-84.13
10,O=C(NCCCCN1CCC(c2ccc3c(c2OCc2ccncc2)CCCC3)CC1)c1ccc(NC(=O)c2ccc(Cl)cc2)cc1 [TCMDC-138725],119.9
11,CCCNCc1ccc(-c2ccc(CN(C(=O)c3nn(-c4ccccc4)nc3C)C3CC3)cc2)nc1 [TCMDC-141550],42.93
12,O=S(=O)(NC1CCCCN(Cc2ccccc2O)C1)c1ccc(C(F)(F)F)cc1 (centres unmarked) [TCMDC-141803],-6.826
13,Cc1ccc2nc(C)cc(N/N=C/c3ccc([N+](=O)[O-])o3)c2c1 [TCMDC-142035],56.06
14,O=C(NC(=S)NCc1ccncc1)c1ccccc1 [TCMDC-123842],-6.445
15,O=C(/C=C/c1ccc(Cl)c(Cl)c1)NCCCCCN1CCC(NS(=O)(=O)c2cc(Cl)cc(Cl)c2)CC1 [TCMDC-135905],1.117
16,CNCCNCc1cccc(-c2cccc(-c3nc4ccc(C(F)(F)F)cc4[nH]3)c2)c1 [TCMDC-132827],52.85
17,Cc1noc(C)c1-c1cccc(CNCc2ccc(-c3cccc(-c4nc5ccccc5[nH]4)c3)cc2)c1.O=C(O)C(F)(F)F [TCMDC-132565],-39.99
18,CCOc1cc(CC)ccc1C1CCN(CCCCNC(=O)c2ccc(NC(=O)c3ccc(Cl)cc3)cc2)CC1 [TCMDC-138317],61.4
19,O=C(NCCN1CCCC1)N1CCCN(c2ncnc3cc(-c4ccc(F)cc4)sc23)CC1 [TCMDC-134393],93.57
20,O=C(NCC1CC1)C1CCN(C(c2ccccc2)c2cc(F)cc(F)c2)CC1 (centres unmarked) [TCMDC-135513],62.39
21,CCCCCCn1c(Sc2ccc(C#N)c([N+](=O)[O-])c2)nnc1-c1ccc(Cl)cc1 [TCMDC-135599],28.19
22,O=C(N[C@@H](CC1CCCCC1)C(=O)NC1CCCCC1)c1ccc(O)c(-c2cccc(C(F)(F)F)c2)c1 [TCMDC-140810],6.892
23,O=c1cc(NCCC(CNCc2ccoc2)NCc2cc(Br)cc(Br)c2)[nH]c2ccccc12 (centres unmarked) [TCMDC-140343],58.98
